Screening data: PubChem, several laboratories
SSB-PriA inh: blocks PriA binding to SSB C-terminal tail; AlphaScreen SSBct-PriA binding, biotinylated peptide; inhibition, % at 33 µM; 430,000 compounds, 0.6% hits; in the data active = inhibition mostly above about 37%, no sharp cut-off; inactive = mostly below about 20%;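 also: plate controls were negative control peptide for no effect and reference peptide for full effect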
MazF activator: activators of E. coli MazEF toxin-antitoxin RNase. P0AE70. FAM/BHQ RNA-DNA oligo cleavage fluorescence, 5 h. activation, % at 20 µM. 350,000 compounds, 0.32% hits; in the data active = activation above about 50%
PrP 5UTR inh: inhibition of PrP 5' UTR reporter expression. 340,000 compounds, 0.35% hits. cell-based PrP 5' UTR mRNA reporter, plate reader. AID 488862. inhibition, % (test concentration not listed); in the data active = inhibition above about 52%; also: 0 = median of the neutral control wells
PfHsp40 rescue: compounds rescuing yeast from Plasmodium falciparum HSP40 toxicity; 340,000 compounds, 0.68% hits; growth rescue, % at 12.5 µM; S. cerevisiae expressing PfHsp40, growth rescue, ATP luminescence; in the data active = growth rescue above about 28%, passing the limit was not always enough;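 also: yeast W303a lacking pdr1 and pdr3 grown in galactose medium; growth measured after three days at 30 °C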
PrPC surface inh: inhibitors of human cell surface prion protein PrPC; 370,000 compounds, 0.43% hits; P04156; inhibition, % at 13.8 µM; TR-FRET read-out; in the data active = inhibition above about 24%; also: 0% = median of the test wells and 100% = reference compound wells
PrPC confirm: cell surface PrPC inhibition, TR-FRET confirmation. shares compounds with PrPC surface inh. cell surface PrPC level. inhibition, % at 13.8 µM. 1,500 compounds, 65% hits. AID 743200; in the data active = inhibition above about 25%
LD9 tox: LD9 cell cytotoxicity, PrPc inhibitor counter-screen. 1,500 compounds, 29% hits. LD9 cells cytotoxicity, luminescence viability. shares compounds with PrPC surface inh. inhibition, % at 13.8 µM; in the data active = inhibition above about 9.5%
An asterisk follows results filed as active; . = not tested or not shown. In the library only some 1.8% were active in any assay of this set; here they are far more common.

SMILES | SSB-PriA inh | MazF activator | PrP 5UTR inh | PfHsp40 rescue | PrPC surface inh | PrPC confirm | LD9 tox
Cc1ccc(NC(=O)c2cc(C(C)C)n(-c3nc4ccccc4s3)n2)nc1 | -2 | . | . | . | . | . | .
COC(=O)c1ccc(S(=O)(=O)N2CCc3ccccc32)cc1 | -7 | -1 | -11 | -2 | 5 | . | .
Cc1ccc(OCC(O)CN2C(=O)NC(C)(C)C2=O)cc1C (centres undefined) | -9 | 2 | -21 | 1 | -6 | . | .
COC(=O)CC(C(=O)OC)N1CCN(c2ccc(F)cc2)CC1 (centres undefined) | -3 | . | . | . | . | . | .
CCN(CC(=O)NCc1cccs1)CC(=O)Nc1ccccc1C | 0 | 4 | -23 | -1 | 2 | . | .
N/C(=N\c1nc(CSc2nc3ccccc3s2)cc(=O)[nH]1)Nc1ccc(F)cc1 | . | -27 | -9 | -3 | 6 | . | .
COC(=O)[C@]12C[C@H](CC(=O)N3CCCC3)C(=O)N(CCC3=CCCCC3)C1=C[C@H](C(C)C)O[C@@H]2C1CC1 | . | . | . | . | 28* | 31* | -3
CCc1cc2c(=O)c(-c3ccc4c(c3)OCO4)coc2c(CN(C)C)c1O | -5 | -4 | -4 | -1 | 86* | 95* | -5
O=C(COC(=O)CSc1cccc2cccc(Cl)c12)Nc1ncc(C(F)(F)F)cc1Cl | -1 | 1 | -16 | 0 | 31* | 39* | 1
N#CC(C#N)=C1NC(N)=C(C#N)C(c2ccccc2)=C1C#N | . | . | -20 | 2 | 74* | 103* | -10
CNC(=S)N1CCc2cc(OC)c(OC)cc2C1COc1ccc(F)cc1 (centres undefined) | -7 | 2 | -24 | 1 | 1 | . | .
O=C1[C@H]2[C@@H](c3ccccc3)N[C@]3(CCCN(Cc4ccc(Cl)cc4)C3=O)[C@H]2C(=O)N1Cc1ccccc1 | . | -6 | . | . | 27* | 3 | -10
O=C(Nc1ccccn1)c1ccc([N+](=O)[O-])o1 | -18 | -6 | -39 | 0 | . | . | .
O=C(NC1CCCCCCC1)c1cc(COc2ccc3ncccc3c2)on1 | 2 | 14 | -21 | 2 | 28* | 19 | 18*
CCc1cccc(NC(=O)CNC(=O)N2CC(=O)Nc3ccccc32)c1 | -14 | 3 | -25 | -1 | 3 | . | .
Cc1cc2ccccc2n1CCNC(=O)C1CCCCC1 | 30 | -5 | -21 | 0 | 36* | 11 | -2
COc1ccc(Cl)cc1NC(=S)N1CCN(S(C)(=O)=O)CC1 | -5 | -1 | -6 | 0 | -4 | . | .
OC1(c2ccccc2F)CCN(Cc2nnnn2CCc2ccccc2)CC1 | -16 | -6 | -14 | 0 | 1 | . | .
Cc1ccc2c(c1)[C@H]1[C@H](CO2)[C@H](c2ccccc2)[C@]2(C)C(=O)Nc3ccccc3C(=O)N12 | 6 | -7 | 4 | 0 | 11 | . | .
O=C(Nc1ccc(S(=O)(=O)C(F)F)cc1)c1cccc(S(=O)(=O)N2CCOCC2)c1 | -5 | 7 | -17 | -1 | 29* | 16 | 16*
COc1cccc(OCc2cc(C(=O)N(C)Cc3nc4ccccc4[nH]3)no2)c1 | -10 | 2 | -72 | 2 | 29* | 39* | 2
CC(C)CC(NC(=O)c1ccc(Cl)cc1)C(=O)OCC(=O)c1ccc2c(c1)NC(=O)CO2 (centres undefined) | -12 | -6 | 2 | 0 | 40* | 53* | 84*
Cc1cnc(NC(=O)CN2CCN(c3ccccn3)CC2)s1 | -5 | 3 | -13 | -1 | 38* | 31* | 11*
COc1ccc(C)cc1NC(=O)CSc1nnc(-c2ccccn2)n1Cc1ccco1 | -3 | 3 | -63 | 0 | 5 | . | .
O=C(O)Cn1c(=S)sc2ccccc21 | -1 | 6 | -14 | 16 | -2 | . | .
SMILES | SSB-PriA inh | MazF activator | PrP 5UTR inh | PfHsp40 rescue | PrPC surface inh | PrPC confirm | LD9 tox
N#CCc1ccc(NC(=O)Nc2cccc(Cl)c2)cc1 | 4 | 13 | -46 | 1 | 31* | 33* | 5
O=C(O)c1ccc(/C=N/NC(=O)c2ccc3c(c2)OCCO3)cc1 | . | 2 | -2 | 0 | 5 | . | .
N#Cc1nc(COc2ccc(F)cc2)oc1NCCCn1ccnc1 | 10 | -5 | -31 | -1 | -4 | . | .
CCN(C(=O)COC(=O)c1ccccc1Nc1ccccc1)c1c(N)n(Cc2ccccc2)c(=O)[nH]c1=O | 1 | -9 | -15 | 1 | 33* | 24 | -3
CCOc1ccc2nc(NC(=O)c3ccco3)sc2c1 | -10 | -3 | 14 | -3 | 31* | 39* | 14*
COc1ccc2[nH]c3c(NCCCOC(C)C)ncnc3c2c1 | 7 | 6 | -48 | -3 | 6 | . | .
C=CCOc1ccc(C2NC(=S)NC(c3ccccc3)=C2C(C)=O)cc1OC (centres undefined) | -4 | 4 | -23 | 0 | 52* | 45* | -2
CSc1ncccc1C(=O)NCC1(O)CCOc2ccccc21 (centres undefined) | -1 | . | . | . | . | . | .
CC1=C(C(=O)c2ccccc2)C(c2ccc(OC(F)F)cc2)NC(=S)N1 (centres undefined) | 3 | 9 | -32 | 0 | 50* | 47* | 4
COc1ccc(CCNC(=O)CSc2nn3c(=O)c(C)nnc3s2)cc1OC | -16 | 9 | -5 | 0 | 25* | 3 | -8
CCc1nc2ccccc2c(C(=O)OCC(=O)Nc2cccc(S(=O)(=O)N3CCOCC3)c2)c1C | 5 | -5 | -19 | 0 | 26* | 12 | 10*
COCCCn1c(=O)/c(=C\c2ccccc2OC(F)F)s/c1=C(/C#N)C(=O)N1CCOCC1 | . | -2 | -47 | 2 | 3 | . | .
COc1cc2[nH]c(=S)n(NC(=O)c3ccccc3)c(=O)c2cc1OC | -1 | 8 | -9 | 4 | 36* | 50* | -4
CC(O)C(NS(=O)(=O)c1ccc(Cl)cc1)C(=O)OCC(=O)c1ccc2c(c1)NC(=O)CO2 (centres undefined) | 1 | -2 | -9 | 0 | 4 | . | .
Cc1c(C(=O)Nc2ccc(-c3nnc4n3CCCCC4)cc2)oc2ccc(Br)cc12 | -2 | 11 | -14 | 0 | 40* | 49* | 6
O=C(CSc1cccc2cccc(Cl)c12)NC1=NCCS1 | -14 | 0 | -21 | 0 | 29* | 45* | -4
CC1=C(C)CC2(C(=O)NC(=S)NC2=O)C(C)C1 (centres undefined) | -10 | 8 | -17 | -2 | 0 | . | .
CCOc1ccc(N(C)S(=O)(=O)c2ccc(C)c(C(=O)N3CCN(Cc4ccc5c(c4)OCO5)CC3)c2)cc1 | 3 | 8 | -22 | 0 | 25* | 19 | -2
O=C1CCc2cc(S(=O)(=O)N3CCSC(c4ccccc4F)CC3)cc3c2N1CC3 (centres undefined) | -10 | . | . | . | . | . | .
O=C(Nc1ncc(Cc2ccccc2Cl)s1)c1cc2ccccc2o1 | 7 | . | . | . | . | . | .
CCOc1ccc(-c2nnc(NC3=NCCCCC3)o2)cc1 | -12 | -3 | -75 | 2 | 6 | . | .
COc1ccc(C(=O)NNC(=O)CSc2nc(C(C)C)nc3ccccc23)cc1 | -16 | 5 | -15 | -1 | 81* | 101* | -17
O=C(CSc1nnc(-c2ccccn2)n1-c1ccccc1)Nc1ccc2c(c1)OCCO2 | . | . | . | . | -4 | . | .
